Sampled rows, rich in hits. Any-hit rate of the full collection: about 8%.
LASV entry inh: blocks Lassa virus binding to or entry into cells; Lassa virus pseudotype entry inhibition, cell reporter; actives 1.2% (n = 300,000); AID 540256; Potency, µM (top dose mostly 37.9 µM), usual class: inhibitors; calls by dose curve; tested in HEK293 cells; note: nearly all actives have a fitted effect of over 50% in size
Marburg entry inh: Marburg virus entry inhibition. Potency, µM (highest dose often 37.8 µM), hits mostly inhibitors. actives 1.8% (n = 300,000). Marburg virus pseudotyped entry inhibition, cell reporter; calls by dose curve; tested in HEK293 cells
SARS PLP yeast: blocks SARS-CoV papain-like protease in a yeast assay | S. cerevisiae expressing SARS-CoV PLpro, growth rescue | Potency, µM (series often up to 32.9 µM), usual class: activators | actives 0.19% (n = 330,000) | AID 485353; calls by dose curve; note: nearly all actives have a fitted effect of over 55% in size
FMDV inh: antivirals against foot and mouth disease virus; FMDV antiviral cell-based qHTS; Potency, µM (doses to about 57.9 µM), usual class: inhibitors; actives 1.2% (n = 410,000); calls by dose curve; tested in HEK293T cells; note: read-out not given here; nearly all actives have a fitted effect of over 45% in size
HCMV inh: human cytomegalovirus inhibition. activity change, negative = inhibition, % at 57.5 µM. actives 4.5% (n = 410,000). HFF cells, HCMV-luciferase reporter, 72 h; active compounds read low. AID 1259415; in the data active = activity change below about -60%; inconclusive = no clear call, values can overlap the other calls; inactive = above about -39%
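Screen run at 2 compound doses on HFFs infected with reporter HCMV, MOI 1 PFU/cell. Luciferase activity from cell lysates at 72 h post infection gave inhibition relative to buffer-only and Salinomycin wells.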
HCV inh: blocks hepatitis C virus; Huh7.5.1 HCVcc-Cre infection, luciferase reporter, 44 h; Potency, µM (doses to about 41.8 µM), hits mostly inhibitors; actives 3.4% (n = 340,000); AID 651820; active = well fitted inhibition curve with a large enough effect; inconclusive = small, poorly fitted or top-dose-only effect, or another doubt; inactive = no such curve, though single readings can be large or run the other way
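Compounds are dispensed onto cells plated 4 h earlier at 1,000 per well, with HCVcc-Cre virus (about 0.5 moi) added next. Following 44 h of culture, luminescent signal is measured for 15 sec after 15 min with substrate at room temperature.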
Of the large screens only hits and unclear results are named; the others gave an inactive call.

COc1ccc(CCNC(=O)CCCn2nc(C)c3sc4ccccc4c3c2=O)c(OC)c1	none (no result: SARS PLP yeast, HCV inh)
COc1ccc(Nc2oc(COc3ccc(OC)cc3)nc2C#N)cc1	LASV entry inh inconclusive, Marburg entry inh 6.51µM, HCMV inh -69.7, HCV inh inconclusive
NS(=O)(=O)c1ccc(CCNC(=O)c2ccccc2Cc2ccccc2)cc1	HCMV inh -61 (no result: LASV entry inh, Marburg entry inh)
O=C(N/N=C/c1ccc2c(c1)OCO2)c1ccc2c(c1)OCO2	Marburg entry inh inconclusive
COc1ccc(OC)c(NC(=O)c2cc3cc(C)ccc3n2C)c1	none (no result: SARS PLP yeast, HCV inh)
CCOC(=O)c1cc(-c2ccccc2)n(CCC(=O)Nc2ccc(Cl)c(C(F)(F)F)c2)c1C	FMDV inh 40µM (no result: Marburg entry inh, SARS PLP yeast, HCV inh)
COc1ccc(/C=C/C(=O)c2ccc(O)cc2)cc1	none (no result: LASV entry inh, Marburg entry inh)
O=C1c2cccc3c(N4CCCCC4)ccc(c23)C(=O)N1c1ccccc1O	HCMV inh -96, HCV inh inconclusive (no result: LASV entry inh, Marburg entry inh)
Cc1ccc(C)n1-c1nnc(N2CCCC(C(=O)Nc3ccccc3Br)C2)s1 (stereo not drawn)	none (no result: SARS PLP yeast, HCV inh)
CC(OC(=O)c1cc2sccc2n1C)C(=O)NC(C)(C)C (stereo not drawn)	HCV inh 10µM (no result: LASV entry inh, Marburg entry inh)
COc1ccc(CN2CCN(C(=O)Cn3c(=O)oc4cc(Cl)ccc43)CC2)c(OC)c1OC	HCMV inh inconclusive, HCV inh 3.5µM (no result: LASV entry inh, Marburg entry inh)
c1coc(CNc2c3c(nc4ncnn24)CCCC3)c1	none
Cc1ccc2nc3c(cc(C(=O)NCc4ccccc4)c(=N)n3CCCn3ccnc3)c(=O)n2c1	none (no result: LASV entry inh, Marburg entry inh, SARS PLP yeast)
Nc1ccc(C2(c3ccc(N)cc3)C(=O)Nc3ccccc32)cc1	HCMV inh -62 (no result: FMDV inh)
C=C(C)[C@@H]1CC=C(CN2CCN(Cc3ccccc3)CC2)CC1	LASV entry inh inconclusive, Marburg entry inh 10µM
Cc1ccc(S(=O)(=O)NC(CC(N)=O)C(=O)O)cc1 (stereo not drawn)	LASV entry inh inconclusive, Marburg entry inh inconclusive
COc1ccc(CN(C)C(=O)c2cc(-c3ccccc3)nc3ccc(C)cc23)c(OC)c1OC	LASV entry inh inconclusive, Marburg entry inh inconclusive, HCV inh 10µM (no result: HCMV inh)
COc1ccccc1Cn1c(/C=C/c2ccccc2)nc2ccccc21	LASV entry inh inconclusive, Marburg entry inh inconclusive, HCV inh 10µM (no result: SARS PLP yeast)
Cc1ccc(C(=O)COC(=O)COc2ccccc2[N+](=O)[O-])s1	Marburg entry inh inconclusive, HCMV inh -101
COc1cc(OC)cc(C(=O)NCCN2C(=O)S/C(=C\c3cccs3)C2=O)c1	FMDV inh inconclusive, HCV inh 8.9µM (no result: LASV entry inh, Marburg entry inh)
CN(C)CCCN1c2ccccc2CCc2ccc(Cl)cc21	LASV entry inh inconclusive, Marburg entry inh 11µM, HCMV inh -67, HCV inh inconclusive
CC(C)(C)NCC(O)COc1ccccc1C(=O)CCc1ccccc1 (stereo not drawn)	Marburg entry inh 10µM, HCMV inh inconclusive (no result: FMDV inh)
CN1CCN(C2=Cc3ccccc3Sc3cc(F)c(Cl)cc32)CC1	Marburg entry inh inconclusive, FMDV inh inconclusive, HCV inh 13µM
CC(C)N(CCNC(=O)COc1ccc2oc3c(c2c1)CCCC3)C(C)C	Marburg entry inh inconclusive, HCV inh 13µM
Cc1c(C(=O)Nc2cnn(C(C)(C)C(=O)NCc3ccco3)c2)oc2ccccc12	none (no result: LASV entry inh, Marburg entry inh, SARS PLP yeast, FMDV inh, HCV inh)
Cc1cc(=O)oc2cc(OCC(=O)NC3CCCCC3)c(Cl)cc12	none
Cc1nc(S(=O)(=O)N(C)c2ccccc2)c(C#N)c(C)c1Cl	LASV entry inh inconclusive, Marburg entry inh inconclusive, FMDV inh inconclusive, HCMV inh -97
Cc1cccn2c(=O)c3cc(C(=O)NCCc4ccc(S(N)(=O)=O)cc4)n(C)c3nc12	none (no result: Marburg entry inh, SARS PLP yeast, HCV inh)
COc1ccc(-c2cc(C(=O)O)c3ccccc3n2)c(OC)c1	none
COc1ccc(OC)c(CNC(=O)C2CCN(S(=O)(=O)c3cn(C)cn3)CC2)c1	none (no result: Marburg entry inh, SARS PLP yeast, HCV inh)
O=C(NCCc1ccccc1)c1cccc(NC(=O)C2CC2)c1	LASV entry inh inconclusive, HCV inh 0.56µM (no result: Marburg entry inh, SARS PLP yeast)
COc1ccc(S(=O)(=O)NCc2ccccn2)cc1NC(=O)c1ccc(Cl)cc1	LASV entry inh inconclusive, Marburg entry inh inconclusive, HCV inh inconclusive
Cc1ccc(-c2c[n+](CC(=O)Nc3nc(-c4ccccc4)cs3)c3n2CCC3)cc1	HCV inh 6.3µM
CCOc1ccccc1CNc1nc2nc(C)c(CC(=O)OC)c(=O)n2[nH]1	none (no result: SARS PLP yeast, HCV inh)
CCOc1ccc(NC(=S)NC(=O)/C=C/c2ccc(Br)cc2)c([N+](=O)[O-])c1	LASV entry inh 21µM
Cc1ccc(OCC(=O)Nc2cc(C(=O)O)cc(C(=O)O)c2)cc1C	HCMV inh -65
COc1cccc(-c2cc3c(c(OC)c2)OCCN(S(=O)(=O)c2ccccc2OC(F)(F)F)C3)n1	none (no result: LASV entry inh, Marburg entry inh, SARS PLP yeast, HCMV inh, HCV inh)
COc1ccc(C2C(C#N)=C(N)Oc3cc4c(cc32)OCO4)cc1 (stereo not drawn)	LASV entry inh inconclusive, Marburg entry inh 5.8µM (no result: FMDV inh)
Cc1ccc(C)c(Cn2c3ccccc3c3cnn(CC(=O)NC4CCC(C)CC4)c(=O)c32)c1 (stereo not drawn)	none (no result: SARS PLP yeast, HCV inh)
O=C(N[C@H](C(=O)N1CCC[C@H]1C(=O)NCCc1ccccc1Cl)C1CCCCC1)c1cccs1	none (no result: LASV entry inh, Marburg entry inh, SARS PLP yeast, FMDV inh, HCV inh)
CC(=O)c1cc(-c2ccc(F)cc2)n(CCC(=O)NC2CCCCC2)c1C	none (no result: Marburg entry inh, SARS PLP yeast, HCV inh)
O=C(CCC1N=C2c3ccccc3N=C(SCc3ccc(F)cc3)N2C1=O)NC1CCCCC1 (stereo not drawn)	FMDV inh inconclusive (no result: Marburg entry inh, SARS PLP yeast, HCV inh)
O=C(Nc1nc(-c2ccc(S(=O)(=O)N3CCCC3)cc2)cs1)C1COc2ccccc2O1 (stereo not drawn)	LASV entry inh inconclusive, Marburg entry inh inconclusive, FMDV inh inconclusive, HCMV inh inconclusive, HCV inh 2.2µM
NS(=O)(=O)c1ccc(CCNc2nn3c(-c4cccc(OC(F)(F)F)c4)cnc3s2)cc1	FMDV inh 22.4µM, HCMV inh -97.5 (no result: LASV entry inh, Marburg entry inh, SARS PLP yeast, HCV inh)
CCOC(=O)NN=C1C[C@@H](O)[C@@H](O)[C@@H]2[C@H]3C(=O)N(C4CCCCC4)C(=O)[C@@H]3CC[C@H]12	LASV entry inh inconclusive (no result: SARS PLP yeast, FMDV inh, HCMV inh, HCV inh)
O=S(=O)(O)c1cccc2c(N=Nc3ccc(O)c4ncccc34)cccc12	SARS PLP yeast inconclusive, FMDV inh inconclusive, HCV inh inconclusive (no result: LASV entry inh, HCMV inh)
COc1ccc(S(=O)(=O)n2nc(-c3cc(OC)c(OC)c(OC)c3)cc2N)cc1OC	HCV inh inconclusive (no result: LASV entry inh, Marburg entry inh)
COc1cc(/C=C/c2nc3cc(Cl)ccc3c(=O)n2-c2ccc(C)cc2C)cc(OC)c1OC	none (no result: Marburg entry inh, SARS PLP yeast, HCV inh)
O=C(Cn1ccn(-c2ccc(F)cc2)c(=O)c1=O)NCCc1ccccc1	HCMV inh inconclusive (no result: Marburg entry inh, SARS PLP yeast, HCV inh)
O=C(N/N=C/c1ccc[nH]1)c1cccc([N+](=O)[O-])c1	LASV entry inh inconclusive, HCV inh 3.5µM
O=C(N/N=C/c1ccc[nH]1)c1ccc2c(c1)OCO2	HCV inh 13µM
